This passage reports binding signal results from paper PMC7862700, “An all-to-all approach to the identification of sequence-specific readers for epigenetic DNA modifications on cytosine”.

What all share (assay): DAPPL (digital affinity profiling via proximity ligation, sequencing); 10 mM Tris-HCl pH 7.5, 50 mM NaCl, 1 mM DTT, 4% glycerol, room temperature, 30 min; GST-TFs on glutathione beads, 16-mer random dsDNA library, 0.1% formaldehyde crosslink after washing; high values mean tight binding
For assay [1], the target named is T1, FEV (Homo sapiens, UniProt Q99581 1-238).
T1 sequence: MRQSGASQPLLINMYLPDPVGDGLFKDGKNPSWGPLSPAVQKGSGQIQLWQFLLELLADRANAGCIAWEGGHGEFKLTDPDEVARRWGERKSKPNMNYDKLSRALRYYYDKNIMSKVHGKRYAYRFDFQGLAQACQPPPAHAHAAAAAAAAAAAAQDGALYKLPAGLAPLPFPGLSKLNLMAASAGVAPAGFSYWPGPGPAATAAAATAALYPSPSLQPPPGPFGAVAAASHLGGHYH
To be noted: protein: recombinant; tags: N-terminal GST; dsDNA, one strand shown. A digest of the protocol: (§1)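 Pools of DNA-barcoded human transcription factors, expressed in yeast as GST fusions on glutathione beads and combined with a tag-only sample, were incubated with 200 nmole of a 16-mer random double-stranded DNA library. Incubation took 30 min at room temperature in Tris/NaCl/DTT/glycerol buffer and was followed by washing, 0.1% formaldehyde crosslinking, proximity ligation (BsaI/T4 ligase, 1 h, 37 °C), PCR amplification and sequencing on an Illumina NextSeq500. Binding signal is the ratio of a hexamer's read frequency for a factor to its frequency for the tag-only sample.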

The target of assay [2] is ETV5 (Homo sapiens, UniProt P41161 1-510). To be noted: protein: recombinant; tags: N-terminal GST; dsDNA, one strand shown. In a few lines:
as §1

Assay [3] has as its target HSF1 (Homo sapiens, UniProt Q00613 1-529). To be noted: protein: recombinant; tags: N-terminal GST; chain copies: 3; dsDNA, one strand shown. A digest of the protocol:
as §1

Assay [4] addresses T2, SPIC (Homo sapiens, UniProt Q8N5J4 1-248).
T2 sequence: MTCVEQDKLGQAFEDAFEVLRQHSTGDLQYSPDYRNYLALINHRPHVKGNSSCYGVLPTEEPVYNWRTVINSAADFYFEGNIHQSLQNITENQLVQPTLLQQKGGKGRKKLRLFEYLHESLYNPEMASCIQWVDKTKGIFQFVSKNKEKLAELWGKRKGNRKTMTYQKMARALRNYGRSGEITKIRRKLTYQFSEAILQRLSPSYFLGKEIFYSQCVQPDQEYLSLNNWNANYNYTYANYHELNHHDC
To be noted: protein: recombinant; tags: N-terminal GST; dsDNA, one strand shown. A digest of the protocol: as §1

Assay [5] has as its target ELF4 (Homo sapiens, UniProt Q99607 1-663). To be noted: protein: recombinant; tags: N-terminal GST; dsDNA, one strand shown. A digest of the protocol: as §1
For assay [6], the target named is T3, ELK4 (Homo sapiens, UniProt P28324-2 1-405).
T3 sequence: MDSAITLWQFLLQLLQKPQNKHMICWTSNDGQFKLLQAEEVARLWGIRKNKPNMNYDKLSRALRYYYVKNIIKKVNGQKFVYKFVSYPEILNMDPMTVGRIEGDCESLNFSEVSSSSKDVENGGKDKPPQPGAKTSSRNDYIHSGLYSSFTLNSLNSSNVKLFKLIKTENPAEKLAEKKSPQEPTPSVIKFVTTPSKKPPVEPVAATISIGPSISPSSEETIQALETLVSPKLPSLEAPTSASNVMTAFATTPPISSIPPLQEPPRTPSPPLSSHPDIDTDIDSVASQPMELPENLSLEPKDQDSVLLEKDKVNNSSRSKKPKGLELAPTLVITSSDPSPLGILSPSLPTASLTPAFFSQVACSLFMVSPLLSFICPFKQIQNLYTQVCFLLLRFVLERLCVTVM
The following applies: protein: recombinant; tags: N-terminal GST; dsDNA, one strand shown. A digest of the protocol: as §1

The target in assay [7] is T4, ETV2 (Homo sapiens, UniProt O00321 1-342).
T4 sequence: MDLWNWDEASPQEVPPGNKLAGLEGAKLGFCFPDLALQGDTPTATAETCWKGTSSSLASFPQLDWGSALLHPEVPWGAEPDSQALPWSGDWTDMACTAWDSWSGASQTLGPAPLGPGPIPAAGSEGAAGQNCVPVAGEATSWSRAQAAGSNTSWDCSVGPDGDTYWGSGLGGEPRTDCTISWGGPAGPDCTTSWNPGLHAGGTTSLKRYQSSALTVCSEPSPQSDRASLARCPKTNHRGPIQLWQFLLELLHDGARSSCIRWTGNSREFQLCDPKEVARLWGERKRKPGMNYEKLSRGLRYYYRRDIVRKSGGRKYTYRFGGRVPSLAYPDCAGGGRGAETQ
The following applies: protein: recombinant; tags: N-terminal GST; dsDNA, one strand shown. In a few lines:
as §1

Assay [8] concerns the target T5, ELF3 (Homo sapiens, UniProt P78545 1-371).
T5 sequence: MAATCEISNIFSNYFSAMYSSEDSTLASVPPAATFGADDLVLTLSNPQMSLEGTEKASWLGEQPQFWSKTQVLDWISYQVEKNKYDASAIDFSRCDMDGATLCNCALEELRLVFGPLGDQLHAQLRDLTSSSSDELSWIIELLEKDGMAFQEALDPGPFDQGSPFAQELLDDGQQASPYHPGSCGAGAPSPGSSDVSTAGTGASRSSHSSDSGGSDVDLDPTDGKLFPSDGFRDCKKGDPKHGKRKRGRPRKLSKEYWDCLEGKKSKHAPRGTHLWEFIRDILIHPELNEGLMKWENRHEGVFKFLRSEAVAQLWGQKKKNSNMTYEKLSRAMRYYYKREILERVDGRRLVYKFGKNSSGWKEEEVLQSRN
The following applies: protein: recombinant; tags: N-terminal GST; dsDNA, one strand shown. A digest of the protocol:
as §1

For assay [9], the target named is CRX (Homo sapiens, UniProt O43186 1-299). The following applies: protein: recombinant; tags: N-terminal GST; dsDNA, one strand shown. In a few lines: as §1
Sequence of CRX (O43186 whole entry): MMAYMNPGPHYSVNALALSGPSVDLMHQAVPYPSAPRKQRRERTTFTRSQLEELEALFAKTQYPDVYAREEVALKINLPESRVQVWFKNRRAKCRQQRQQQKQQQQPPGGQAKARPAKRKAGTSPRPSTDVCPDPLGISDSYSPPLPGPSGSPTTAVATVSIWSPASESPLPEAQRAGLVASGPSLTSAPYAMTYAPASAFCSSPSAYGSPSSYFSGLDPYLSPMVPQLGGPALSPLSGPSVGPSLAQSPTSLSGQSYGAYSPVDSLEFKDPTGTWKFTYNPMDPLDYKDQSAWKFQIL
Assay [10] has as its target ETV1 (Homo sapiens, UniProt P50549 1-477). The following applies: protein: recombinant; tags: N-terminal GST; dsDNA, one strand shown. In a few lines:
as §1

The target of assay [11] is T6, ERF (Homo sapiens, UniProt P50548 1-548).
T6 sequence: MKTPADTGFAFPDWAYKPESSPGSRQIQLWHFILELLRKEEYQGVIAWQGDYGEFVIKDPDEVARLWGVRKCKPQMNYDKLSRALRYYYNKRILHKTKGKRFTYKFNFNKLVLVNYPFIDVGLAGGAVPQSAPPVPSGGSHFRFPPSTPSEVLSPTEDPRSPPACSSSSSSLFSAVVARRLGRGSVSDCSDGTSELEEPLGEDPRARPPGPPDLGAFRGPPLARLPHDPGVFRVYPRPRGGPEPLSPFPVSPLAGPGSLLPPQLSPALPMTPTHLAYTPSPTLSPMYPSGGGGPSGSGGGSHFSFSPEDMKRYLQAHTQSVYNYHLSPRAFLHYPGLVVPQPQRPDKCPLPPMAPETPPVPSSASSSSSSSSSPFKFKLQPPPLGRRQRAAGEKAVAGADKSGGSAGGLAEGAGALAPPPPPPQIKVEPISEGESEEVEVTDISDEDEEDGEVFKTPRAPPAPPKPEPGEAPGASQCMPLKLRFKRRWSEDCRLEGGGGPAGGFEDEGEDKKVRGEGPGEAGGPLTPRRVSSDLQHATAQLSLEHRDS
To be noted: protein: recombinant; tags: N-terminal GST; dsDNA, one strand shown. A digest of the protocol:
as §1

For assay [12], the target named is T7, ETV3L (Homo sapiens, UniProt Q6ZN32 1-361).
T7 sequence: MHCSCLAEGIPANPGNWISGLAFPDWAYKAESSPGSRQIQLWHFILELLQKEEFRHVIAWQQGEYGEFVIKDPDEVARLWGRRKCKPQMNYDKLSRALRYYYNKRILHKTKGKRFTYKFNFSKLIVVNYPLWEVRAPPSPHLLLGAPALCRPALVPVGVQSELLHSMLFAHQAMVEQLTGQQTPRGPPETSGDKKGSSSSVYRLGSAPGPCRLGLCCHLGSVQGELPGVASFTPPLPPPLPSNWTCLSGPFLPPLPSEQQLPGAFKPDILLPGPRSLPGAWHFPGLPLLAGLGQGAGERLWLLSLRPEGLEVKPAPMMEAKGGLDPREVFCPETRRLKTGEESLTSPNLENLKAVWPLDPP
To be noted: protein: recombinant; tags: N-terminal GST; dsDNA, one strand shown. In a few lines: as §1

Assay [13] concerns the target T8, ETS2 (Homo sapiens, UniProt P15036 1-469).
T8 sequence: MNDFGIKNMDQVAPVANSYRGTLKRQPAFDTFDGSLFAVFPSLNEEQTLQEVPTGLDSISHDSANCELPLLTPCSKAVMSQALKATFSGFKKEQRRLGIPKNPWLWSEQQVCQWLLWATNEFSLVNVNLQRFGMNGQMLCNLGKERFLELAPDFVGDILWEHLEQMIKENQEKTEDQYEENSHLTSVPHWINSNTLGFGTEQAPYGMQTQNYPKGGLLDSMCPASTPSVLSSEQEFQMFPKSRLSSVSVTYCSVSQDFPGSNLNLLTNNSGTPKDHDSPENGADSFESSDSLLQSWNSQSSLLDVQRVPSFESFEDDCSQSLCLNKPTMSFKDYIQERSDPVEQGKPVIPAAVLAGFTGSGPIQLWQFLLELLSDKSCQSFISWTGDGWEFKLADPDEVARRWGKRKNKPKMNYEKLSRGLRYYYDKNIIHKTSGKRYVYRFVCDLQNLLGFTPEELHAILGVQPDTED
To be noted: protein: recombinant; tags: N-terminal GST; dsDNA, one strand shown. In a few lines: as §1

For assay [14], the target named is T9, SPDEF (Homo sapiens, UniProt O95238 1-335).
T9 sequence: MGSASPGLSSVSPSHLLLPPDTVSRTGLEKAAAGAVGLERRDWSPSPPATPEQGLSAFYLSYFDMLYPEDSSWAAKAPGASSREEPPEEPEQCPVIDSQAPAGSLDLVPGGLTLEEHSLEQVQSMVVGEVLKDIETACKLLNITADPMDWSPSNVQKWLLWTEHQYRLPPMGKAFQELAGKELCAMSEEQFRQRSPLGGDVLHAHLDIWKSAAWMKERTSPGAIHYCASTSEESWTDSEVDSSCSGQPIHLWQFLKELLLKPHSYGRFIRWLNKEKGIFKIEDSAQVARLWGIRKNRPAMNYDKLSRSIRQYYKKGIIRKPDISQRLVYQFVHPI
The following applies: protein: recombinant; tags: N-terminal GST; dsDNA, one strand shown. In a few lines:
as §1

The target in assay [15] is T10, ETV7 (Homo sapiens, UniProt Q9Y603 1-341).
T10 sequence: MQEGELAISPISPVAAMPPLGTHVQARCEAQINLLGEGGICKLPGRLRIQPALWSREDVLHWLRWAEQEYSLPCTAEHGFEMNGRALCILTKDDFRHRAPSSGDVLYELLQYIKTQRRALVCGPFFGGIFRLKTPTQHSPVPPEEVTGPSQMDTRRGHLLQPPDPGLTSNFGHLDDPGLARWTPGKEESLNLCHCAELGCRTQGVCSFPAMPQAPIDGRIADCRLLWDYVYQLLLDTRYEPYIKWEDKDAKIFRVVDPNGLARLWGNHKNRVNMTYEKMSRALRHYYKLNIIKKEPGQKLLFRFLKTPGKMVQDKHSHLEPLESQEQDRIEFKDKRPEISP
To be noted: protein: recombinant; tags: N-terminal GST; dsDNA, one strand shown. A digest of the protocol: as §1

Assay [16] has as its target T11, ELF5 (Homo sapiens, UniProt Q9UKW6-2 1-255).
T11 sequence: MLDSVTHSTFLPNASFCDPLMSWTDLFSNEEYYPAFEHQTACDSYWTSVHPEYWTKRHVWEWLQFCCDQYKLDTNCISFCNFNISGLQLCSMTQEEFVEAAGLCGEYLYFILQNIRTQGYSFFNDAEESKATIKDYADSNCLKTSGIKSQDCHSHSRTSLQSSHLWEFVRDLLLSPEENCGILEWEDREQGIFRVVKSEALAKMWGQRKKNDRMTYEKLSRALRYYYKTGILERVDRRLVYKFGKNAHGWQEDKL
The following applies: protein: recombinant; tags: N-terminal GST; dsDNA, one strand shown. A digest of the protocol:
as §1

The target in assay [17] is T12, ETV3 (Homo sapiens, UniProt P41162-2 1-143).
T12 sequence: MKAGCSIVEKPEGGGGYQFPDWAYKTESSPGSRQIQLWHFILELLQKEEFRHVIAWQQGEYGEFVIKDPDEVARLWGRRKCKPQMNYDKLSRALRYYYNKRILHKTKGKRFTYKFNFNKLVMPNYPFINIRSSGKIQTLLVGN
The following applies: protein: recombinant; tags: N-terminal GST; dsDNA, one strand shown. In a few lines:
as §1

Assay [18] has as its target ETV6 (Homo sapiens, UniProt P41212 1-452). To be noted: protein: recombinant; tags: N-terminal GST; dsDNA, one strand shown. A digest of the protocol:
as §1

Sequence of ETV6 (P41212 whole entry): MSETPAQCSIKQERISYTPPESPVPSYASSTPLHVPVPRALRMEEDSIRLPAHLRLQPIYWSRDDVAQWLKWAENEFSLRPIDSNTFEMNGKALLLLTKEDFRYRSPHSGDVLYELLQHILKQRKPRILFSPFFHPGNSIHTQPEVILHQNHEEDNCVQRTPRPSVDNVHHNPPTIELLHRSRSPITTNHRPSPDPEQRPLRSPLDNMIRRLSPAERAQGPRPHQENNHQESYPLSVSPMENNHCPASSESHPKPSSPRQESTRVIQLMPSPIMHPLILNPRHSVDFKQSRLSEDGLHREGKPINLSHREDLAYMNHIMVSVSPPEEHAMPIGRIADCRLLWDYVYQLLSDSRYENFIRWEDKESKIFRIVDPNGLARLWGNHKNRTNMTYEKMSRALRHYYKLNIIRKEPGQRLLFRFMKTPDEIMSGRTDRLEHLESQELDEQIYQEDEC
Sequence of ETV1 (P50549 whole entry): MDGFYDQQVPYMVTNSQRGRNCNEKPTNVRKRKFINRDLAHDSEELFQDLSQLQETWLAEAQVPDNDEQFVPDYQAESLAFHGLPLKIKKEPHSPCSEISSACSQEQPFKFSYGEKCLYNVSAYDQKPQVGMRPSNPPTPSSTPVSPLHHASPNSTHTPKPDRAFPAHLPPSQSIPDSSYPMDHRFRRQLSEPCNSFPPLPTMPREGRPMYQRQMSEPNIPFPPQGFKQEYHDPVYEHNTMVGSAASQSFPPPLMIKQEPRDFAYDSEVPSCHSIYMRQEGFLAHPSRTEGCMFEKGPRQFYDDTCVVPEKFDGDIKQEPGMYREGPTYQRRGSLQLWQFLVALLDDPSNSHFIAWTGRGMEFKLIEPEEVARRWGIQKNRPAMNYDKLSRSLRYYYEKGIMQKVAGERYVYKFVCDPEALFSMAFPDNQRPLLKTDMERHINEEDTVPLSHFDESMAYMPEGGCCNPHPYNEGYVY
Sequence of HSF1 (Q00613 whole entry): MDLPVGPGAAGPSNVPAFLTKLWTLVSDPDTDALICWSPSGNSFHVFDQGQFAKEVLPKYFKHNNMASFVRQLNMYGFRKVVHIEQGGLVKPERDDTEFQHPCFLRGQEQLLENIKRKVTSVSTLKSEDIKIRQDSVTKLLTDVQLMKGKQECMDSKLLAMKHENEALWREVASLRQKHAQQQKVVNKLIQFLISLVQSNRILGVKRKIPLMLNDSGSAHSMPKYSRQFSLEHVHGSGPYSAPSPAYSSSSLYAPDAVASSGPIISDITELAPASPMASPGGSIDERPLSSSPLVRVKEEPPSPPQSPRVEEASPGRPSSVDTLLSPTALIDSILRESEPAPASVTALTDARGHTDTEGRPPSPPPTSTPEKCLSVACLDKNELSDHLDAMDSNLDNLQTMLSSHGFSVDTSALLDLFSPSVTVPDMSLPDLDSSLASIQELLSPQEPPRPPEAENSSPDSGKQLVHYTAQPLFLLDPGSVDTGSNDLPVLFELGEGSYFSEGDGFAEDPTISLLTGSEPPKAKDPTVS
Sequence of ETV5 (P41161 whole entry): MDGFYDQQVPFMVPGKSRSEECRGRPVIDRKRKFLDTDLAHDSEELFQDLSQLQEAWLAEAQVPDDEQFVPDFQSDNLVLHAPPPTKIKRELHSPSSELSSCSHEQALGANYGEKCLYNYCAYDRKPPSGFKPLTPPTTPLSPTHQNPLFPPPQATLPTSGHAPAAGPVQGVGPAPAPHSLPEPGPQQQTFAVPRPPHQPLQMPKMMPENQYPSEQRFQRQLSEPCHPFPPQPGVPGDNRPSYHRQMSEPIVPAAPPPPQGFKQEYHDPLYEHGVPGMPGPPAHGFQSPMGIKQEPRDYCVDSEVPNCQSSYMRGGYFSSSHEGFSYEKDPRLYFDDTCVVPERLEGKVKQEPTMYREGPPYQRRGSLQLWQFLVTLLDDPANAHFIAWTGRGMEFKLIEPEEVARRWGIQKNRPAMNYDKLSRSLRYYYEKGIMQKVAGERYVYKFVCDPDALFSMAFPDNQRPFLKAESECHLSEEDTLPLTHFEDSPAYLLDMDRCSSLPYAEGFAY
Sequence of ELF4 (Q99607 whole entry): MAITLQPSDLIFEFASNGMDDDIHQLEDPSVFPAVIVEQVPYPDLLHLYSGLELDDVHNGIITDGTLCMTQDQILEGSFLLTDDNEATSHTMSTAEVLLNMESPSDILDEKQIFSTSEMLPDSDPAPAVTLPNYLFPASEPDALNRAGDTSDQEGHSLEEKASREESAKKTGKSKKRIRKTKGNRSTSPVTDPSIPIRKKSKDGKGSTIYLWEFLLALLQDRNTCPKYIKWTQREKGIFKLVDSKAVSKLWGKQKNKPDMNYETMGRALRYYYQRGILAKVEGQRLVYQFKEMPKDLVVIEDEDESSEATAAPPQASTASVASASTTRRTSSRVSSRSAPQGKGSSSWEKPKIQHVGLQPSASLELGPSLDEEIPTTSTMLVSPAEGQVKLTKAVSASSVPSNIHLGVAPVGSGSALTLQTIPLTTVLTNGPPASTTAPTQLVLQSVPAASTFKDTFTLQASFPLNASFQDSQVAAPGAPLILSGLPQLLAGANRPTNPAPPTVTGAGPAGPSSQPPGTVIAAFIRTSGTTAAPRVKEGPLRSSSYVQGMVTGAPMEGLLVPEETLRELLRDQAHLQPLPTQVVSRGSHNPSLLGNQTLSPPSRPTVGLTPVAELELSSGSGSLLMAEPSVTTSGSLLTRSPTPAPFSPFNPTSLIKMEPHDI

In the case of TTCAAT, the binding signal in assay [1] is 1.31 fold enrichment (6-mer frequency, TF over GST control); in assay [2], 1.32 fold enrichment (6-mer frequency, TF over GST control); in assay [3] it was 1.27 fold enrichment (6-mer frequency, TF over GST control); in [4], 1.43 fold enrichment (6-mer frequency, TF over GST control); in assay [5] it was 1.33 fold enrichment (6-mer frequency, TF over GST control); in [6] it was 1.42 fold enrichment (6-mer frequency, TF over GST control). Also, the binding signal in assay [7] is 1.43 fold enrichment (6-mer frequency, TF over GST control); in assay [8], 1.36 fold enrichment (6-mer frequency, TF over GST control); in assay [9] it was 1.38 fold enrichment (6-mer frequency, TF over GST control); in assay [10], 1.45 fold enrichment (6-mer frequency, TF over GST control); in assay [11], 1.32 fold enrichment (6-mer frequency, TF over GST control); in [12] it was 1.47 fold enrichment (6-mer frequency, TF over GST control). Moreover, the binding signal in [13] is 1.42 fold enrichment (6-mer frequency, TF over GST control); in assay [14] it was 1.32 fold enrichment (6-mer frequency, TF over GST control); in assay [15], 1.3 fold enrichment (6-mer frequency, TF over GST control); in [16], 1.26 fold enrichment (6-mer frequency, TF over GST control); in assay [17] it was 1.37 fold enrichment (6-mer frequency, TF over GST control); in [18] it was 1.35 fold enrichment (6-mer frequency, TF over GST control).
